Results: PubChem BioAssay (EPA / NIEHS)
Calls of active or inactive are those of the source. The calls were made as follows: active = hit-call score of the fitted dose curve at least 0.9, where 1 is the maximum; inactive = score below 0.9.

Columns and labels:
[1] = read-out: Vascular endothelial growth factor receptor 2 (Homo sapiens) (UniProt P35968); experiment: BSK_4H_VEGFRII: BioMAP Diversity Plus: 4H Assay for Vascular endothelial growth factor receptor 2 (VEGFR2) Biomarker Activity (AID 2283031); details: primary human endothelial cells (HUVEC); actives raise or lower the signal
Method in brief: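 Primary human umbilical vein endothelial cells in the BioMAP 4H system were dosed with test chemical, and 24 h later VEGFRII was measured by ELISA. Activity was fitted bidirectionally against DMSO as negative control and baseline.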

[2] = read-out: Human Leukocyte Antigen - DR isotype (HLADR), HLA-DRA (gene 3122); experiment: BSK_BE3C_HLADR: BioMAP Diversity Plus: BE3C Assay for Human Leukocyte Antigen - DR isotype (HLADR) Biomarker Activity (AID 2283032); details: primary human bronchial epithelial cells; actives raise or lower the signal
Method in brief: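 Chemicals are dosed onto BE3C bronchial epithelial cultures of human origin and left 24 h. HLA-DR is then measured by ELISA, and the endpoint is fitted in both directions using DMSO as the activity baseline.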

[3] = read-out: Vascular cell adhesion molecule 1 (VCAM1), VCAM1 (gene 7412); experiment: BSK_4H_VCAM1: BioMAP Diversity Plus: 4H Assay for Vascular cell adhesion molecule 1 (VCAM1) Biomarker Activity (AID 2283033); details: primary human endothelial cells (HUVEC); actives raise or lower the signal;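 also: cell-surface VCAM-1 protein measured by ELISA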
Method in brief: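 Chemicals are added to primary human umbilical vein endothelial cells. After 24 h, VCAM-1 levels are measured by ELISA. Values come from bidirectional fitting referenced to DMSO.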

[4] = read-out: Interferon-gamma inducible Protein 10 (IP10), CXCL10 (gene 3627); experiment: BSK_BE3C_IP10: BioMAP Diversity Plus: BE3C Assay for Interferon-gamma inducible Protein 10 (IP10) Biomarker Activity (AID 2283034); details: primary human bronchial epithelial cells; actives raise or lower the signal
Method in brief: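 IP-10 quantified by ELISA serves as the endpoint. Cells: primary human bronchial epithelium, read 24 h after compound addition. Activity is derived by bidirectional fitting with DMSO as negative control.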

[5] = read-out: Monokine induced gamma interferon (MIG), CXCL9 (gene 4283); experiment: BSK_BE3C_MIG: BioMAP Diversity Plus: BE3C Assay for Monokine induced gamma interferon (MIG) Biomarker Activity (AID 2283035); details: primary human bronchial epithelial cells; actives raise or lower the signal;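 also: MIG protein measured by ELISA in BE3C cultures after 24 h of dosing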
Method in brief: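 ELISA quantified MIG after 24 h exposure of primary bronchial epithelial cultures, analysed in both directions relative to DMSO. Cytotoxicity tracked in parallel cultures by sulforhodamine B staining.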

[6] = read-out: Transforming growth factor beta 1 (TGFb1), TGFB1 (gene 7040); experiment: BSK_BE3C_TGFb1: BioMAP Diversity Plus: BE3C Assay for Transforming growth factor beta 1 (TGFb1) Biomarker Activity (AID 2283036;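 also: TGF-b1 protein level measured by ELISA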); details: primary human bronchial epithelial cells; actives raise or lower the signal
Method in brief: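 Bronchial epithelial primary cells are treated with test chemical, then TGF-b1 is quantified by ELISA after 24 hours. Values derive from bidirectional fitting against DMSO, with cytotoxicity checked by SRB staining in parallel cultures.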

[7] = read-out: Plasminogen activator inhibitor-1 (PAI1), SERPINE1 (gene 5054); experiment: BSK_BE3C_PAI1: BioMAP Diversity Plus: BE3C Assay for Plasminogen activator inhibitor-1 (PAI1) Biomarker Activity (AID 2283037); details: primary human bronchial epithelial cells; actives raise or lower the signal
Method in brief: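 Values derive from bidirectional fitting against DMSO baseline of PAI-1 levels, measured by ELISA in human bronchial epithelial cells 24 h after compound addition.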

[8] = read-out: urokinase plasminogen activator (uPA), PLAU (gene 5328); experiment: BSK_BE3C_uPA: BioMAP Diversity Plus: BE3C Assay for urokinase plasminogen activator (uPA) Biomarker Activity (AID 2283038); details: primary human bronchial epithelial cells; actives raise or lower the signal;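 also: uPA protein level quantified by ELISA in cell cultures; uPA read one day after compound addition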
Method in brief: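 Human primary bronchial epithelial cells were exposed to chemical for 24 h, then uPA levels were measured by ELISA. Responses were fitted bidirectionally against DMSO as negative control and baseline. Parallel SRB staining of total protein gauged overt cytotoxicity.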

[9] = read-out: Urokinase-type plasminogen activator receptor (uPAR), PLAUR (gene 5329); experiment: BSK_BE3C_uPAR: BioMAP Diversity Plus: BE3C Assay for Urokinase-type plasminogen activator receptor (uPAR) Biomarker Activity (AID 2283039); details: primary human bronchial epithelial cells; actives raise or lower the signal;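 also: cells exposed to compound for one day before measurement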
Method in brief: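 Steps: dose human primary bronchial epithelial cells, incubate 24 h, measure uPAR by ELISA, then fit gain- or loss-of-signal response bidirectionally relative to DMSO.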

[10] = read-out: Interleukin-6 (IL6), IL6 (gene 3569); experiment: BSK_CASM3C_IL6: BioMAP Diversity Plus: CASM3C Assay for Interleukin-6 (IL6) Biomarker Activity for (AID 2283040); details: primary human coronary artery smooth muscle cells; actives raise or lower the signal
[11] = read-out: Tissue plasminogen activator (tPA), PLAT (gene 5327); experiment: BSK_BE3C_tPA: BioMAP Diversity Plus: BE3C Assay for Tissue plasminogen activator (tPA) Biomarker Activity (AID 2283041); details: primary human bronchial epithelial cells; actives raise or lower the signal;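 also: tPA level quantified by ELISA one day after compound addition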
Method in brief: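 Gain- or loss-of-signal in tPA, measured by ELISA, derived by bidirectional fitting against DMSO. Cells: human primary bronchial epithelial; read at 24 h after chemical dosing.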

[12] = read-out: Interleukin-8 (IL8), CXCL8 (gene 3576); experiment: BSK_CASM3C_IL8: BioMAP Diversity Plus: CASM3C Assay for Interleukin-8 (IL8) Biomarker Activity (AID 2283042); details: primary human coronary artery smooth muscle cells; actives raise or lower the signal;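 also: IL-8 protein level quantified by ELISA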
[13] = read-out: Human Leukocyte Antigen - DR isotype (HLADR), HLA-DRA (gene 3122); experiment: BSK_CASM3C_HLADR: BioMAP Diversity Plus: CASM3C Assay for Human Leukocyte Antigen - DR isotype (HLADR) Biomarker Activity (AID 2283043); details: primary human coronary artery smooth muscle cells; actives raise or lower the signal;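 also: cell-surface HLA-DR protein level quantified by ELISA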
[14] = read-out: Macrophage colony-stimulating factor (MCSF), CSF1 (gene 1435); experiment: BSK_CASM3C_MCSF: BioMAP Diversity Plus: CASM3C Assay for Macrophage colony-stimulating factor (MCSF) Biomarker Activity (AID 2283044); details: primary human coronary artery smooth muscle cells; actives raise or lower the signal;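 also: M-CSF protein amount quantified by ELISA after 24 h exposure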
[15] = read-out: Low-density lipoprotein receptor (LDLR), LDLR (gene 3949); experiment: BSK_CASM3C_LDLR: BioMAP Diversity Plus: CASM3C Assay for Low-density lipoprotein receptor (LDLR) Biomarker Activity (AID 2283045); details: primary human coronary artery smooth muscle cells; actives raise or lower the signal;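 also: LDLR protein level on the cell surface quantified by ELISA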
[16] = read-out: Monocyte Chemoattractant Protein-1 (MCP1), CCL2 (gene 6347); experiment: BSK_CASM3C_MCP1: BioMAP Diversity Plus: CASM3C Assay for Monocyte Chemoattractant Protein-1 (MCP1) Biomarker Activity (AID 2283046); details: primary human coronary artery smooth muscle cells; actives raise or lower the signal;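 also: MCP-1 level quantified by ELISA 24 h after dosing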
[17] = BSK_CASM3C_Proliferation: Cell Proliferation Assessment in the BioMAP Diversity Plus: CASM3C Assay (AID 2283047); details: primary human coronary artery smooth muscle cells;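 also: sulforhodamine B total protein stain as relative cell number at 560 nm; sub-confluent cells exposed 48 h before staining; fitted both ways against DMSO so gain or loss of cell number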
[18] = read-out: Monokine induced gamma interferon (MIG), CXCL9 (gene 4283); experiment: BSK_CASM3C_MIG: BioMAP Diversity Plus: CASM3C Assay for Monokine induced gamma interferon (MIG) Biomarker Activity (AID 2283048); details: primary human coronary artery smooth muscle cells; actives raise or lower the signal
[19] = read-out: serum amyloid A (SAA), SAA1 (gene 6288); experiment: BSK_CASM3C_SAA: BioMAP Diversity Plus: CASM3C Assay for serum amyloid A (SAA) Biomarker Activity (AID 2283049); details: primary human coronary artery smooth muscle cells; actives raise or lower the signal;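 also: SAA protein level quantified by ELISA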
[20] = BSK_CASM3C_SRB: Viability Assessment in the BioMAP Diversity Plus: CASM3C Assay (AID 2283050); details: primary human coronary artery smooth muscle cells;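 also: total protein by SRB staining as cytotoxicity measure in parallel cultures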

Measured: outcome

Cc1c(C(=O)O)c(O)cc2c1C(=O)c1c(O)c([C@@H]3O[C@H](CO)[C@@H](O)[C@H](O)[C@H]3O)c(O)c(O)c1C2=O
inactive: all assays above

COc1ccc(S(=O)(=O)N2C(=O)[C@@](c3ccccc3OC)(N3C[C@H](O)C[C@H]3C(=O)N(C)C)c3cc(Cl)ccc32)c(OC)c1
inactive: all assays above

CC(=O)OC/C=C(\C)CCC=C(C)C
inactive: all assays above

Cc1cccc(C)c1O
inactive: all assays above

C=CCc1ccc(O)c(OC)c1
inactive: all assays above

CC(CO)OC(C)CO (stereo not given) (tested in a mixture with another compound)
inactive: all assays above
